Screening results from PubChem.
A selection: hits, their analogues and other compounds. The true share with any hit is near 2.2%.
aSyn rescue: rescues yeast growth from alpha-synuclein toxicity. Yeast expressing alpha-synuclein, growth rescue, BacTiter-Glo, 24 h. Potency, µM (top dose mostly 46.1 µM), for inactives: at the top dose growth rescue (activation), usual class: activators. 370,000 compounds, 0.14% hits. AID 652106; further: % of control where 0% means no effect; nearly all actives have a fitted effect of over 65% in size
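Rescue of yeast growth: cells expressing toxic alpha-synuclein, induced in galactose at OD600 0.02, incubated with compound 24 h at 30 C. ATP luminescence quantified growth; inhibitors of toxicity appear as activators.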
TDP-43 yeast inh: TDP-43 toxicity inhibition in yeast. 410,000 compounds, 1.8% hits. TDP-43 expressing yeast growth rescue, BacTiter-Glo, 24 h. Potency, µM (series often up to 46.1 µM), without a hit: top-dose growth rescue (activation), most hits filed as activators; further: % of control where 0% means no effect; nearly all actives have a fitted effect of over 50% in size
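Luminescence from BacTiter-Glo reports growth of TDP-43-expressing yeast after 24 hr at 30 deg C with compound. Cells were raffinose-pregrown to mid-log, then seeded in galactose medium at OD600=0.02.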
Abeta rescue: compounds reversing amyloid beta toxicity in yeast; 410,000 compounds, 0.063% hits; yeast expressing A-beta42, growth rescue, OD600, 48 h; response scale: 0% DMSO, 100% iron-clioquinol control; Potency, µM (series often up to 46.1 µM), usual class: activators; further: nearly all actives have a fitted effect of over 55% in size
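Growth rescue measured by 600 nm absorbance after 48 h yeast culture at 30 C with compound. Values normalized between DMSO and an equimolar ferric chloride plus clioquinol control.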
FUS yeast rescue: suppressors of FUS proteinopathy in yeast. S. cerevisiae FUS-expressing, growth rescue, OD600, 24 h. Potency, µM (top dose mostly 76.6 µM), most hits filed as activators. 390,000 compounds, 0.24% hits. AID 1347120;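 further: plate controls were DMSO vehicle for no effect and reference control for full effect; nearly all actives have a fitted effect of over 55% in size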
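Yeast expressing FUS under galactose induction, OD 0.005 in 2% galactose medium; compounds in a dilution series, 24 h at 30C. Growth rescue by absorbance at 600 nm; CP55940 positive control, DMSO negative.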
ERG Ets-DNA blk: blocks human ERG Ets domain binding to DNA; AID 624246; 370,000 compounds, 0.028% hits; fluorescence polarization, His-ERG Ets domain / labelled DNA; P11308; Potency, µM (series often up to 76.9 µM), for inactives: at the top dose FP activity, negative = inhibition, actives largely listed as inhibitors; active means well fitted inhibition curve with a large enough effect in the polarisation, with a control signal flat; inconclusive means small, poorly fitted or top-dose-only effect, or effect the other way, or a change in a side signal; inactive means no such curve, though single readings can be large or run the other way; the % refers to the polarisation;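 further: polarization taken with two DNA probes labelled with fluorescein and Texas red; % of control where 0% means no effect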
Target sequence (P11308 whole entry, looked up, the tested form may be a part): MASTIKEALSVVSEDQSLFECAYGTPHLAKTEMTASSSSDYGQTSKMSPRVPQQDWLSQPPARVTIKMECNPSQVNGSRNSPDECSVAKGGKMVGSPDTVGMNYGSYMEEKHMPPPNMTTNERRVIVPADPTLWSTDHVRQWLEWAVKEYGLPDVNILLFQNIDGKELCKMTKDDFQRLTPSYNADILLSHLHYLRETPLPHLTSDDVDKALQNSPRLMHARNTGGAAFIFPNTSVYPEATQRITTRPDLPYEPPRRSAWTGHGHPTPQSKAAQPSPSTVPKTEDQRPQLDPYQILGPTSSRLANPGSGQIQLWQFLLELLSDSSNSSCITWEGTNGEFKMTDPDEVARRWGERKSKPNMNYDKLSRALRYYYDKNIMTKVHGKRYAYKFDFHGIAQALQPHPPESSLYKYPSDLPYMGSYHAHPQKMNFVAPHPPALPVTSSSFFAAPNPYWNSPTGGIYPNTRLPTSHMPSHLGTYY
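His-tagged ERG Ets domain (1 uM in the protein solution; 300mM KCl, 50mM Tris-HCl, 1mM EDTA, 1mM DTT, pH 7.5) received compound, then a probe mix of 5 nM fluorescein-DNA and 100nM Texas-615-DNA. Fluorescence polarization was read for both dyes.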
Mito fusion act: blocks mitochondrial division or promotes mitochondrial fusion | S. cerevisiae fusion-defective mutant growth rescue, CellTiterGlo 48 h | Potency, µM (highest dose often 46.1 µM), inactives show at the highest dose growth rescue (activation), actives largely listed as activators | 320,000 compounds, 0.23% hits | AID 485298; further: % of control where 0% means no effect; nearly all actives have a fitted effect of over 45% in size
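Yeast fusion mutant, YPEG (non-fermentable carbon), compound, 48 h at 37C non-permissive; CellTiterGlo added, 10 min RT, luminescence read. Rescued growth = division inhibition.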
An asterisk follows results filed as active; i = inactive; ? = inconclusive; · = no result shown; ! = repeats disagree. Unless noted, the call rests on the fitted dose curve; in most records, active means well fitted curve in the direction sought with a large enough effect; inconclusive means small, poorly fitted or top-dose-only effect, or another doubt; inactive means no such curve, though single readings can be large; an effect the other way counts as inactive or inconclusive. Potency means the concentration at half of the fitted maximal effect.

SMILES	aSyn rescue	TDP-43 yeast inh	Abeta rescue	FUS yeast rescue	ERG Ets-DNA blk	Mito fusion act
C[C@]12CCC3C(CC[C@H]4C[C@@H](O)CC[C@]34C)[C@H]1CC[C@H]2O (stereo partly specified)	-1%	20%	i	i	1%	·
Cc1nc(-c2cccc(CN(C)C(=O)Oc3ccc([N+](=O)[O-])cc3)c2)no1	-18%	13µM*	i	i	·	·
O=c1[nH]cc(F)c(=O)[nH]1	9%	0%	i	i	-3%	2.9µM*!
CCN(CC)P(=O)(Nc1ccc([N+](=O)[O-])cc1)c1c(C)nn(CCC#N)c1NC(=O)c1ccc(Cl)cc1Cl (stereo unspecified)	1%	5%	i	i	-1%	7%
Cc1nc2ccccc2c(=O)n1-c1ccc(-c2ccccc2)cc1	11%	21%	i	i	-3%	2%
CCCCCCCCN1C(=O)[C@H](CC(=O)N2CCCCC2)C[C@@]2(C(=O)OCC)CCCC=C12	?	-42%	i	?	·	·
CC(=O)[C@H]1CC[C@H]2[C@@H]3CCC4=CC(=O)CC[C@]4(C)[C@H]3CC[C@]12C	11%	35µM*	i	i	-13%	18µM*!
C[C@H](N)Cc1cccc(C(F)(F)F)c1	-10%	·	·	·	·	-6%
O=c1[nH]cc(N(CCCl)CCCl)c(=O)[nH]1	·	·	·	i	·	·
COc1ccc(-c2ccc3c(c2)CN(C(=O)CCc2ccccc2)Cc2cnnn2-3)cc1	-3%	?	i	?	·	·
COC(=O)C1=C(c2ccc(OC(F)(F)F)cc2)C[C@@H]2CC[C@H]1N2C(=O)NCCNC(C)=O	-8%	8%	i	i	-3%	-3%
COC(=O)C1=C(c2ccccc2OCc2ccccc2)C[C@@H]2CC[C@H]1N2C(=O)NCc1ccc(Cl)cc1	13%	?	i	32µM*	-5%	?
COc1ccccc1C(=O)Nc1nnc(-c2ccc(Cl)cc2)o1	5%	13µM*	i	i	13%	24%
Cc1nc2cc([N+](=O)[O-])ccc2c(=O)n1-c1ccccc1[N+](=O)[O-]	12%	16µM*	i	i	12%	3%
C=C(C=O)CC1CC(O)[C@]2(C)OC3CC4OC5C[C@]6(C)O[C@]7(C)CCC8OC9C[C@]%10(C)OC%11C(C)=CC(=O)OC%11CC%10OC9C[C@@H](C)C8OC7CC6O[C@]5(C)CC5OC5C4OC3CC2O1 (stereo partly specified)	5%	3.2µM*	i	i	-10%	-10%
CCOc1ccc(N2CC(c3nc4ccccc4n3CCC3CCCCC3)CC2=O)cc1 (stereo unspecified)	·	25µM*	i	i	4%	·
Cc1ccccc1CN1C(=O)C(C)N=C(c2ccccc2)c2ccccc21 (stereo unspecified)	·	14µM*	i	i	-1%	·
O=C(CN1C(=O)CN=C(c2ccccc2)c2ccccc21)Nc1cccc(C(F)(F)F)c1	·	35µM*	i	?	-3%	·
